Source: PubChem BioAssay (NCI)
The panel holds about 83,000 compounds, 20% with a hit somewhere; the sample as a whole holds those more often.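 Activity criterion: percent growth below 10, measured after cells in 96-well plates were exposed to a single compound concentration for 48 hours.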 Unmarked numbers belong to inactive results. Calls of active or inactive are those of the source.

system: HT29 colon; assay: NCI-60 one-dose screen, 48 h (100 = growth as untreated, 0 = no growth, -100 = all killed); settings: 10 µM unless noted

For `COc1cc(/C=C/C(=O)c2cccc(-n3cc(-c4ccccc4)[nH]c3=O)c2)cc(OC)c1OC`, the growth was -72% (active).
In the case of `COc1ccc(/C(C)=C(\c2ccc(Cl)cc2)c2ccc(OCCCN(C)C)cc2)cc1F`, the growth is reported as 3.41% (active).
In the case of `O=[N+]([O-])c1ccc2[nH]cc(-c3c4ccsc4cc4[nH]c5ccc([N+](=O)[O-])cc5c34)c2c1`, the growth is reported as -14.5% (active).
For `O=C(CC12CC3CC(CC(C3)C1)C2)NCCOCCOCCOCCNC(=O)c1cc2c(o1)C(=O)c1ccccc1C2=O`, the growth was 1.17% (active).
With `Oc1[nH]c2ccccc2c1/C=c1/cc2c(c(-c3ccc(F)cc3)n1)=Nc1ccccc1-2` the growth was -41.7% (active).
For `COC(=O)Nc1nc2ccc(C(=O)C3CC3)cc2[nH]1`, the growth was 1.32% (active).
In the case of `NC(N)=N/N=C(/c1ccccc1)c1ccccc1F`, the growth is reported as 8.59% (active).

In order of falling growth:
1. Cc1nc(Nc2ccc(NC(=S)Nc3ccccc3)cc2)nc2nc(Nc3ccc(S(=O)(=O)O)cc3)[nH]c(=O)c12  145%
2. CC(/C=N/NC(=O)c1cc(-c2ccco2)[nH]n1)=C\c1ccccc1  113%
3. CCOc1cc(N)ccc1C(=O)NCCCN(CC)CC  102%
4. Oc1ccccc1-c1nc2ccccn2c1NCCN1CCOCC1  93.8%
5. CN(C)c1ccc(/C=C/c2c(F)cccc2F)cc1  92.3%
6. CCOC(=O)c1nnn(C(Cc2ccccc2Cl)C(=O)OCC)c1C (configuration not stated)  86.8%
7. N#Cc1c(N)nc2c(nnn2-c2cccc(C(F)(F)F)c2)c1N  86%
8. O=C1NC(=S)S/C1=C\N1N=C(c2ccc(Cl)cc2)CC1c1ccc(F)cc1 (configuration not stated)  85.5%
9. CC(c1ccc(-n2cccn2)cc1)c1cnc(N2CCc3ccc(C(N)=O)cc3C2)s1 (configuration not stated)  81.3%
10. N#Cc1c(-c2ccc(C(F)(F)F)cc2)cc(N2CC(O)C2)n2c1nc1ccccc12  74%
11. O=C1c2ccccc2C(=O)c2cc(Cn3cc[n+](Cc4ccc5ccccc5c4)c3)ccc21  73.1%
12. COc1cc2ccccc2cc1C(=O)NC(=S)Nc1ccc(-c2nc3ccccc3[nH]2)cc1  72.7%
13. C[C@@H]1C(=O)N(C[C@H](Cc2ccccc2)NC(=O)OCc2ccccc2)[C@]1(Cc1ccccc1)C(=O)OC(C)(C)C  56.3%
14. CC1(C)N=C(N)N=C(N)N1c1ccc(Cl)c(Cl)c1  36.2%
15. CN(C)CN1CCN(c2ccc3nc(-c4ccc5nc(-c6ccc(C(F)(F)F)cc6)[nH]c5c4)[nH]c3c2)CC1  29.3%
16. Cc1nc(Nc2ccccn2)sc1C(=O)/C=C/c1ccc(Br)cc1  25.9%

system: SNB-75 CNS; assay: as above; settings: 10 µM unless noted

`Fc1ccc(Nc2nc3nonc3nc2Nc2ccc(F)cc2)cc1` was tested, and the growth was -12.9% (active).
`CC(C)n1nc(C#Cc2cccc(O)c2)c2c(N)ncnc21` was tested, and the growth was -84.7% (active).
For `COc1ccc(NC(=O)c2cccc(-c3cc(=O)c4c(O)c(OC)c(OC)cc4o3)c2)cc1`, the growth was -5.24% (active).
In the case of `O=[N+]([O-])c1ccc2[nH]cc(-c3c4ccsc4cc4[nH]c5ccc([N+](=O)[O-])cc5c34)c2c1`, the growth is reported as -24.3% (active).
With `N#Cc1c(-c2ccc(C(F)(F)F)cc2)cc(N2CC(O)C2)n2c1nc1ccccc12` the growth was -18.5% (active).
`O=C(CC12CC3CC(CC(C3)C1)C2)NCCOCCOCCOCCNC(=O)c1cc2c(o1)C(=O)c1ccccc1C2=O` was tested, and the growth was -98.9% (active).
`Oc1[nH]c2ccccc2c1/C=c1/cc2c(c(-c3ccc(F)cc3)n1)=Nc1ccccc1-2` was tested, and the growth was -2.31% (active).
In the case of `COC(=O)Nc1nc2ccc(C(=O)C3CC3)cc2[nH]1`, the growth is reported as 9.46% (active).
For `NC(N)=N/N=C(/c1ccccc1)c1ccccc1F`, the growth was 7.44% (active).

In order of rising growth:
1. COc1cc(C2C=C(c3cccc(NC(C)=O)c3)Nc3ncnn32)cc(OC)c1OC (configuration not stated)  21.9%
2. C=CC(=O)Nc1cccc(C)c1Nc1cc(-c2cccnc2Cc2c(C)c(OC)cc(OC)c2C)ncn1  23.9%
3. COc1cccc(CCC2CCCN(c3cc(C)nc(N)n3)C2)c1 (configuration not stated)  25.9%
4. COc1cc(/C=C/C(=O)c2cccc(-n3cc(-c4ccccc4)[nH]c3=O)c2)cc(OC)c1OC  34.2%
5. CN(C)CN1CCN(c2ccc3nc(-c4ccc5nc(-c6ccc(C(F)(F)F)cc6)[nH]c5c4)[nH]c3c2)CC1  38.8%
6. Cc1nc(Nc2ccccn2)sc1C(=O)/C=C/c1ccc(Br)cc1  40.2%
7. c1ccc2[nH]c(SSc3nc4ncncc4[nH]3)nc2c1  45.5%
8. COc1cc2ccccc2cc1C(=O)NC(=S)Nc1ccc(-c2nc3ccccc3[nH]2)cc1  54.4%
9. COc1cc(C2CC(c3ccc(Nc4nc(Nc5ccc(F)cc5)nc(Nc5ccc(Cl)cc5)n4)cc3)=NN2C(C)=O)cc(OC)c1OC (configuration not stated)  54.7%
10. O=C1c2ccccc2C(=O)c2cc(Cn3cc[n+](Cc4ccc5ccccc5c4)c3)ccc21  62.8%
11. CC(/C=N/NC(=O)c1cc(-c2ccco2)[nH]n1)=C\c1ccccc1  66.8%
12. C[C@@H]1C(=O)N(C[C@H](Cc2ccccc2)NC(=O)OCc2ccccc2)[C@]1(Cc1ccccc1)C(=O)OC(C)(C)C  68.7%
13. COc1ccc(/C(C)=C(\c2ccc(Cl)cc2)c2ccc(OCCCN(C)C)cc2)cc1F  70.6%
14. CC1(C)N=C(N)N=C(N)N1c1ccc(Cl)c(Cl)c1  71.2%
15. c1ccc(-c2oc3ccccc3c2-c2ccccc2)cc1  72.5%
16. O=C1NC(=S)S/C1=C\N1N=C(c2ccc(Cl)cc2)CC1c1ccc(F)cc1 (configuration not stated)  76.1%
17. CC(c1ccc(-n2cccn2)cc1)c1cnc(N2CCc3ccc(C(N)=O)cc3C2)s1 (configuration not stated)  76.1%
18. Oc1ccccc1-c1nc2ccccn2c1NCCN1CCOCC1  80.2%
19. Cc1c(C(=O)O)nnn1-c1nccs1  81.8%
20. N#Cc1c(N)nc2c(nnn2-c2cccc(C(F)(F)F)c2)c1N  82.6%
21. Clc1ccc2[nH]c3c(NCCCN4CCOCC4)ncnc3c2c1  85%
22. CCOc1cc(N)ccc1C(=O)NCCCN(CC)CC  85%
23. CC(C)OCCCNCC(=O)Nc1ccc(S(=O)(=O)c2ccc(NC(=O)CNCCCOC(C)C)cc2)cc1  85.5%
24. CN(C)c1ccc(/C=C/c2c(F)cccc2F)cc1  88.4%
25. CC(C)c1ccc(C(=O)OC(=O)c2ccc(C(C)C)cc2)cc1  88.6%
26. CCOC(=O)c1nnn(C(Cc2ccccc2Cl)C(=O)OCC)c1C (configuration not stated)  89.5%
27. CSc1ccc(Cl)c(C(=O)Nc2sccc2C(N)=O)c1  105%
28. CCN(CC)CCCNC(=O)c1ccc(N)cc1O  113%
29. Cc1nc(Nc2ccc(NC(=S)Nc3ccccc3)cc2)nc2nc(Nc3ccc(S(=O)(=O)O)cc3)[nH]c(=O)c12  128%
30. CCCCCCCC/C=C\CCCCCCCC(=O)Oc1cccc2cccnc12  149%
